Source: PubChem BioAssay AID602262 (National Center for Advancing Translational Sciences (NCATS), 2012)
Active and inactive are the calls of the source. Calls follow the shape of the dose curve; as a rule, active = well fitted curve in the direction sought with a large enough effect; inactive = no such curve, though single readings can be large or run the other way.

assay: qHTS Assay for Agonists of the Relaxin Receptor RXFP1: V1B SAR; conditions: HEK293 V1B cells, cAMP TR-FRET, 30 min; series mostly up to 78.1 µM; activation: at the top concentration
From the text: The relaxin hormone is involved in the variety of biological functions in normal tissues and diseases. The role of relaxin is well-established in female reproduction and parturition, mammary gland and endometrial development, maintenance of myometrial quiescence during pregnancy. Relaxin signaling through its G protein-coupled receptor (GPCR) RXFP1 results in ECM remodeling through regulation of collagen deposition, cell invasiveness, proliferation and overall tissue homeostasis. […] Recombinant human relaxin (rhRlx) is currently being tested in clinical trials as a protective agent in congestive heart failure, in treating severe preeclampsia, and as an anti-fibrotic agent in systemic sclerosis. Upon relaxin binding RXFP1 activation leads to the activation of adenylate cyclase (AC) via Gs. cAMP will activate PKA, which phosphorylates many signaling proteins. Thus, detection of cAMP increase is an easy and reliable indication of relaxin receptor activation. To screen for agonists of the relaxin receptor, a HEK293T cell line stably transfected with RXFP1 was used. RXFP1 activation was assayed by changes in cAMP levels as detected with a time-resolved fluorescence energy transfer (TR-FRET) cAMP detection kit. This assay measures activation of a cell expressing V1B, another GPCR targeted by relaxin, to determine the selectivity of compounds for RXFP1. NIH Chemical Genomics Center [NCGC] NIH Molecular Libraries Probe Production Centers Network [MLPCN] MLPCN Grant: R03 MH085705-01A1 Assay Submitter (PI): Alexander Agoulnik
This is a cell-based assay for cAMP second messenger response to screen for agonists of the RXFP2 receptor. The assay was conducted in the presence of a PDE4 inhibitor (Ro 20174). The cells were lysed and the cAMP levels were measured with a TR-FRET cAMP kit. Presence of cAMP in the cell lysate disrupts binding between the cryptate-labeled anti-cAMP and d2-labeled cAMP pair, leading to a decrease in the TR-FRET signal. Data were normalized to the controls for basal activity (buffer only) and 100% activity (29 nM porcine relaxin). The EC50 values were determined from concentration-response data modeled with the standard Hill equation 1536-well assay protocol for the HEK293 V1B cAMP assay: (1) Add 3 ul HEK293 RXFP2 cell culture. 2000 cells/well in DMEM/F12, 10% FBS, 1x Pen/Strep (dispensed offline with MultiDrop Combi). (2) Incubate 16-24 hr at 37C, 5% CO2. (3) Add 1 ul 400uM Ro20174 in DPBS, 0.05% BSA, 0.005% Tween 20. (3) Add 23 nl compounds in DMSO solution. Final concentration was 0.5 - 58 uM. (4) Incubate 30 min at 37C, 5% CO2. (5) Add 1 ul cAMP-d2 in lysis buffer (HTRF cAMP HiRange kit, CisBio). (6) Add 1 ul anti-cAMP antibody-cryptate in lysis buffer (HTRF cAMP HiRange kit, CisBio). (7) Incubate 30 min at room temperature. (6) Detect the assay plate in a ViewLux plate reader (PerkinElmer) with Ex=320 nm, Em1=615 nm and Em2=665 nm. Keywords: relaxin, RXFP1, RXFP2, G-protein coupled receptor, cAMP, agonist, high throughput screening, MLSMR, MLSCN, NIH Roadmap, qHTS and NCGC

activation, inactive:
O=C(Cc1ccccc1)Nc1ccccc1C(=O)Nc1cccc(C(F)(F)F)c1 -1.24%
COc1ccccc1C(=O)Nc1ccccc1C(=O)Nc1cccc(C(F)(F)F)c1 -4.34%
COc1cccc(OC)c1C(=O)Nc1ccccc1C(=O)Nc1cccc(C(F)(F)F)c1 -1.17%
COc1ccccc1C(=O)N(C)c1ccccc1C(=O)N(C)c1cccc(C(F)(F)F)c1 -1.13%
O=C(Nc1ccccc1C(=O)Nc1cccc(C(F)(F)F)c1)c1ccccc1Cl 3.73%
O=C(Nc1cccc(F)c1)c1ccccc1NC(=O)C1CCCCC1 -4.78%
CCOc1ccccc1C(=O)Nc1ncccc1C(=O)Nc1cccc(S(=O)(=O)C(F)(F)F)c1 2.36%
CC(C)Oc1ccccc1C(=O)Nc1ccccc1C(=O)Nc1cccc(S(=O)(=O)C(F)(F)F)c1 -0.72%
COCCOc1ccccc1C(=O)Nc1ccccc1C(=O)Nc1cccc(C(F)(F)F)c1 -2.02%
COc1ccccc1C(=O)Nc1ccccc1C(=O)Nc1cccc(SC(F)(F)F)c1 -3.98%
CCOc1ccccc1-c1nc2c(C(=O)Nc3cccc(S(=O)(=O)C(F)(F)F)c3)cccc2[nH]1 5.06%
CCOc1ccccc1C(=O)Nc1cnccc1C(=O)Nc1cccc(S(=O)(=O)C(F)(F)F)c1 2.84%
COc1ccccc1C(=O)Nc1cccc(C(=O)Nc2cccc(C(F)(F)F)c2)c1 0.812%
COc1ccc(C(=O)Nc2ccccc2C(=O)Nc2cccc(C(F)(F)F)c2)cc1 3.66%
COc1ccccc1C(=O)Nc1ccccc1C(=O)Nc1cccc(S(=O)(=O)C(F)(F)F)c1 -2.19%
CCOc1ccccc1C(=O)Nc1ccccc1C(=O)Nc1cccc(S(=O)(=O)C(F)(F)F)c1 -0.766%
O=C(Nc1cccc(SC(F)(F)F)c1)c1ccccc1NC(=O)C1CCCCC1 0.962%
Cc1ccccc1C(=O)Nc1ccccc1C(=O)Nc1cccc(C(F)(F)F)c1 -2.4%
COCCOc1ccccc1C(=O)Nc1cccc(C(F)(F)F)c1 -3.76%
COc1ccccc1C(=O)Nc1ccccc1C(=O)N(C)c1cccc(C(F)(F)F)c1 -3.58%
CCOc1ccccc1C(=O)Nc1ccccc1CNc1cccc(S(=O)(=O)C(F)(F)F)c1 2.87%
COc1cccc(NC(=O)c2ccccc2NC(=O)C2CCCCC2)c1 -6.38%
O=C(Nc1cccc(Cl)c1)c1ccccc1NC(=O)C1CCCCC1 -5.01%
CCOc1ccccc1C(=O)NCCC(=O)Nc1cccc(S(=O)(=O)C(F)(F)F)c1 3.4%
O=C(Nc1cccc(C(F)(F)F)c1)c1ccccc1NC(=O)C1CCC1 8.48%
COc1ccccc1CNc1ccccc1C(=O)Nc1cccc(C(F)(F)F)c1 1.52%
O=C(Nc1cccc(C(F)(F)F)c1)c1ccccc1NC(=O)C1CC1 8.37%
COc1ccccc1C(=O)N(C)c1ccccc1C(=O)Nc1cccc(C(F)(F)F)c1 -2.85%
O=C(Nc1ccccc1)c1ccccc1NC(=O)C1CCCCC1 -1.89%
CCCCOc1ccccc1C(=O)Nc1ccccc1C(=O)Nc1cccc(S(=O)(=O)C(F)(F)F)c1 -0.668%
Cc1ccccc1NC(=O)c1ccccc1NC(=O)C1CCCCC1 -4.45%
O=C(Nc1ccccc1C(=O)Nc1cccc(C(F)(F)F)c1)c1cccnc1 -5.19%
CCOc1ccccc1C(=O)Nc1sccc1C(=O)Nc1cccc(S(=O)(=O)C(F)(F)F)c1 12.3%
COCCNc1ccccc1C(=O)Nc1cccc(C(F)(F)F)c1 -6.16%
CN(C)CCOc1ccccc1C(=O)Nc1ccccc1C(=O)Nc1cccc(C(F)(F)F)c1 1.12%
O=C(Nc1cccc(C(F)(F)F)c1)c1ccccc1NC(=O)C1CCCCCC1 3.2%
O=C(Nc1cccc(-c2ccccc2C(F)(F)F)c1)c1ccccc1NC(=O)C1CCCCC1 3.89%
O=C(Nc1cccc(C(F)(F)F)c1)c1ccccc1NC(=O)C1CCCC1 -3.74%
O=C(Nc1cccc(C(F)(F)F)c1)c1ccccc1NC(=O)c1ccccc1OC(F)(F)F 2.56%
O=C(Nc1cccc(Br)c1)c1ccccc1NC(=O)C1CCCCC1 1.94%
